The source of these data is PubChem BioAssay (NCI).

Compounds without any hit were thinned out: in the full panel of roughly 79,000, 15% have a hit. Values without a mark were called inactive. Calls of active or inactive are those of the source. Rule as the data show it: active = growth inhibition above about 70%; inactive = the rest.

Test [1] in a line: NCI Yeast Anticancer Drug Screen. Data for the rad50 strain (AID 155).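 Also: 0% = growth of vehicle-only cultures of the same strain.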 The note with it: S. cerevisiae rad50 strain growth inhibition, stronger effect = higher value. A digest of the protocol:
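Cells are treated with compound, grown, and their growth is then scored against vehicle-only cultures of the same repair-deficient yeast strain.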

Test [2] is described as follows: NCI Yeast Anticancer Drug Screen. Data for the mec2-1 strain (AID 157). The note with it: S. cerevisiae mec2-1 strain, stronger effect = higher value. An outline of the steps:
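Each compound was tested on mec2-1 yeast, a strain altered in DNA damage repair or cell cycle control. Growth inhibition is reported relative to vehicle.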

Test [3] is described as follows: NCI Yeast Anticancer Drug Screen. Data for the sgs1 mgt1 strain (AID 161).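 Also: 0% = growth of cultures given vehicle only.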 To be noted: S. cerevisiae sgs1 mgt1 strain, stronger effect = higher value. An outline of the steps: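 Mutant yeast exposed to compound; growth scored against vehicle-only wells.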
The nature of test [4]: NCI Yeast Anticancer Drug Screen. Data for the cln2 rad14 strain (AID 165).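 Also: 0% = growth equal to vehicle treated cultures.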 To be noted: S. cerevisiae cln2 rad14 strain, stronger effect = higher value. A digest of the protocol: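 Test compounds were added to cln2 rad14 yeast cultures; inhibition of growth was then determined by comparison with vehicle treatment.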
The nature of test [5]: NCI Yeast Anticancer Drug Screen. Data for the bub3 strain (AID 167). To be noted: S. cerevisiae bub3 mutant strain, stronger effect = higher value. An outline of the steps: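 Part of a panel of yeast mutants defective in DNA damage repair or cell cycle regulation. Each strain is grown with compound, and inhibition is calculated relative to solvent-treated cultures.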
A short description of test [6]: NCI Yeast Anticancer Drug Screen. Data for the mlh1 rad18 strain (AID 175). To be noted: S. cerevisiae mlh1 rad18 strain growth inhibition, stronger effect = higher value. A digest of the protocol:
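Inhibition values reflect reduced growth of mutant yeast versus vehicle-treated controls following compound exposure; the mutations affect DNA damage repair.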

The mark [7] stands for this setting: at 5.0 µM (retest, dose inferred, filed as 0.5).
Setting [8] is: at 50.0 µM (retest, dose inferred, filed as 5.0).

For the molecule `NC(N)=Nc1ccc(C(=O)Oc2c(Cl)cc([N+](=O)[O-])cc2Cl)cc1`, the growth inhibition was -30% in test [1] (setting [7]); 46% in test [1] (setting [8]); 48% in test [1] (at 50.0 µM); -6% in test [2] (setting [7]); 28% in test [2] (setting [8]); 30.2% in test [2] (at 50.0 µM). In addition, the growth inhibition in test [3] (setting [7]) is 4%; in test [3] (setting [8]) it was 65%; in test [3] (at 50.0 µM), 71.1% (active); in test [4] (setting [7]) it was -9%; in test [4] (setting [8]), 32%; in test [4] (at 50.0 µM), 21.9%. In addition, the growth inhibition was -6% in test [5] (setting [7]); 40% in test [5] (setting [8]); 25.9% in test [5] (at 50.0 µM); 12% in test [6] (setting [7]); 56% in test [6] (setting [8]); 32.9% in test [6] (at 50.0 µM).

With `C/C(=N/NC(=S)NCc1ccccc1)c1ncccn1`, the growth inhibition is -6% in test [1] (setting [7]); 98% (active) in test [1] (setting [8]); 98.8% (active) in test [1] (at 50.0 µM); 14% in test [2] (setting [7]); 98% (active) in test [2] (setting [8]); 98.9% (active) in test [2] (at 50.0 µM). In addition, the growth inhibition was 2% in test [3] (setting [7]); 98% (active) in test [3] (setting [8]); 99% (active) in test [3] (at 50.0 µM); 7% in test [4] (setting [7]); 98% (active) in test [4] (setting [8]); 97.8% (active) in test [4] (at 50.0 µM). Moreover, the growth inhibition is -23% in test [5] (setting [7]); 98% (active) in test [5] (setting [8]); 98.5% (active) in test [5] (at 50.0 µM); 3% in test [6] (setting [7]); 98% (active) in test [6] (setting [8]); 98.9% (active) in test [6] (at 50.0 µM).

Consider `Cc1cc(C)[nH]c(=S)n1.[Pt]`, for which the growth inhibition in test [1] (setting [7]) was -1%; in test [1] (setting [8]), -9%; in test [1] (at 50.0 µM), 8.7%; in test [2] (setting [7]), 0%; in test [2] (setting [8]), -3%; in test [2] (at 50.0 µM), 35.2%. Further, the growth inhibition in test [3] (setting [7]) was -2%; in test [3] (setting [8]), -5%; in test [3] (at 50.0 µM), 12.2%; in test [4] (setting [7]) it was 2%; in test [4] (setting [8]), 7%; in test [4] (at 50.0 µM), 81.3% (active). Also, the growth inhibition is 2% in test [5] (setting [7]); -2% in test [5] (setting [8]); 21.9% in test [5] (at 50.0 µM); -2% in test [6] (setting [7]); -7% in test [6] (setting [8]); 0.5% in test [6] (at 50.0 µM).

As to `C/C(=C\N1CCN(c2ccc(Cl)cc2)C(C)C1)C(=O)c1ccccc1` (stereo not given), the growth inhibition in test [1] (setting [7]) is 7%; in test [1] (setting [8]), 89% (active); in test [1] (at 50.0 µM) it was 52.9%; in test [2] (setting [7]) it was 4%; in test [2] (setting [8]), 92% (active); in test [2] (at 50.0 µM), 30.7%. For the same molecule, the growth inhibition in test [3] (setting [7]) is 15%; in test [3] (setting [8]), 89% (active); in test [3] (at 50.0 µM), 79.8% (active); in test [4] (setting [7]) it was -2%; in test [4] (setting [8]) it was 86% (active); in test [4] (at 50.0 µM), 27.8%. Besides, the growth inhibition is -1% in test [5] (setting [7]); 92% (active) in test [5] (setting [8]); 24.9% in test [5] (at 50.0 µM); 4% in test [6] (setting [7]); 87% (active) in test [6] (setting [8]); 57.3% in test [6] (at 50.0 µM).

Take `CCCCCCCCCCCCCCCCN[Si](NCCCCCCCCCCCCCCCC)(NCCCCCCCCCCCCCCCC)NCCCCCCCCCCCCCCCC`: the growth inhibition is 97% (active) in test [1] (setting [7]); 96% (active) in test [1] (setting [8]); 85.5% (active) in test [1] (at 50.0 µM); 99% (active) in test [2] (setting [7]); 96% (active) in test [2] (setting [8]); 83.4% (active) in test [2] (at 50.0 µM). Besides, the growth inhibition in test [3] (setting [7]) is 99% (active); in test [3] (setting [8]), 96% (active); in test [3] (at 50.0 µM) it was 88.2% (active); in test [4] (setting [7]) it was 98% (active); in test [4] (setting [8]), 95% (active); in test [4] (at 50.0 µM), 85.5% (active). The growth inhibition was 99% (active) in test [5] (setting [7]); 97% (active) in test [5] (setting [8]); 86% (active) in test [5] (at 50.0 µM); 97% (active) in test [6] (setting [7]); 95% (active) in test [6] (setting [8]); 83.9% (active) in test [6] (at 50.0 µM).

Regarding `Cc1ccc(S(=O)(=O)Nc2ccc(C)cc2C)cc1`, the growth inhibition in test [1] (setting [7]) was -3%; in test [1] (setting [8]), 96% (active); in test [1] (at 50.0 µM), 85.5% (active); in test [2] (setting [7]), -6%; in test [2] (setting [8]), 96% (active); in test [2] (at 50.0 µM), 54%. In addition, the growth inhibition was -2% in test [3] (setting [7]); 97% (active) in test [3] (setting [8]); 55.4% in test [3] (at 50.0 µM); -3% in test [4] (setting [7]); 83% (active) in test [4] (setting [8]); 32.8% in test [4] (at 50.0 µM). Further, the growth inhibition in test [5] (setting [7]) was -1%; in test [5] (setting [8]), 95% (active); in test [5] (at 50.0 µM) it was 63.4%; in test [6] (setting [7]), -2%; in test [6] (setting [8]), 95% (active); in test [6] (at 50.0 µM) it was 75.2% (active).

As to `C/C=C1\CC(C)(CC)C(C#N)(C#N)C(N)=C1C#N` (stereo not given), the growth inhibition was 0% in test [1] (setting [7]); -9% in test [1] (setting [8]); -5.9% in test [1] (at 50.0 µM); -3% in test [2] (setting [7]); 0% in test [2] (setting [8]); 10.5% in test [2] (at 50.0 µM). The growth inhibition in test [3] (setting [7]) is 2%; in test [3] (setting [8]), -4%; in test [3] (at 50.0 µM) it was -4.35%; in test [4] (setting [7]), -9%; in test [4] (setting [8]), -3%; in test [4] (at 50.0 µM), 3.35%. Also, the growth inhibition is -3% in test [5] (setting [7]); -2% in test [5] (setting [8]); 50.9% in test [5] (at 50.0 µM); 0% in test [6] (setting [7]); -9% in test [6] (setting [8]); -28.7% in test [6] (at 50.0 µM).

Turning to `O=C(c1c(F)c(F)c(F)c(F)c1F)N1CCN(C(=O)c2c(F)c(F)c(F)c(F)c2F)C1=S`, the growth inhibition in test [1] (setting [7]) was 0%; in test [1] (setting [8]) it was 91% (active); in test [1] (at 50.0 µM), 88.2% (active); in test [2] (setting [7]), 15%; in test [2] (setting [8]), 81% (active); in test [2] (at 50.0 µM), 88.7% (active). In addition, the growth inhibition in test [3] (setting [7]) is 8%; in test [3] (setting [8]), 94% (active); in test [3] (at 50.0 µM), 90.9% (active); in test [4] (setting [7]), 8%; in test [4] (setting [8]) it was 88% (active); in test [4] (at 50.0 µM), 85.3% (active). In addition, the growth inhibition was -7% in test [5] (setting [7]); 86% (active) in test [5] (setting [8]); 85.3% (active) in test [5] (at 50.0 µM); 32% in test [6] (setting [7]); 92% (active) in test [6] (setting [8]); 91.2% (active) in test [6] (at 50.0 µM).

For `Cc1c(N=Nc2ccc(Cl)cc2)c(-c2ccccc2)n(C2OC(CO)C(O)C(O)C2O)c(=S)c1C#N` (stereo not given), the growth inhibition was -9% in test [1] (setting [7]); 89% (active) in test [1] (setting [8]); 96.6% (active) in test [1] (at 50.0 µM); -13% in test [2] (setting [7]); 96% (active) in test [2] (setting [8]); 97.2% (active) in test [2] (at 50.0 µM). The growth inhibition in test [3] (setting [7]) was 18%; in test [3] (setting [8]), 48%; in test [3] (at 50.0 µM), 97.5% (active); in test [4] (setting [7]), 18%; in test [4] (setting [8]), 95% (active); in test [4] (at 50.0 µM), 97.1% (active). The growth inhibition in test [5] (setting [7]) is -2%; in test [5] (setting [8]) it was 95% (active); in test [5] (at 50.0 µM), 97.3% (active); in test [6] (setting [7]) it was -7%; in test [6] (setting [8]), 96% (active); in test [6] (at 50.0 µM), 97.4% (active).

Take `CCCOC(=O)C(Br)C(Br)C(=O)OCCC` (stereo not given): the growth inhibition in test [1] (setting [7]) was 60%; in test [1] (setting [8]), 97% (active); in test [1] (at 50.0 µM) it was 90.5% (active); in test [2] (setting [7]), 57%; in test [2] (setting [8]) it was 98% (active); in test [2] (at 50.0 µM), 93% (active). Further, the growth inhibition in test [3] (setting [7]) is 36%; in test [3] (setting [8]), 100% (active); in test [3] (at 50.0 µM) it was 93.5% (active); in test [4] (setting [7]), 59%; in test [4] (setting [8]), 101% (active); in test [4] (at 50.0 µM) it was 91% (active). Besides, the growth inhibition in test [5] (setting [7]) is 46%; in test [5] (setting [8]), 100% (active); in test [5] (at 50.0 µM), 91.8% (active); in test [6] (setting [7]) it was 44%; in test [6] (setting [8]), 98% (active); in test [6] (at 50.0 µM) it was 90.5% (active).
